The campaign covered roughly 5,500 compounds. About 2,000 (36%) were called active. Roughly 18% stayed inconclusive and do not appear here. Rule as the data show it: active = normalized growth mostly below about 0.91 (no sharp cut-off); inconclusive = no clear call, values can overlap the other calls; inactive = mostly above about 0.92. The list shows a part of the results.
Assay: chemical genetic growth profiling, strain panel (AID 1159580);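 also: tested at 20 µM; growth read once vehicle control cultures reached saturation at 30 °C; 1 = growth at the plate median or of vehicle wells; lower values mean less growth of the strain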
Details: growth OD

Measured: normalized growth

c1ccc([C@H]2CN3CCSC3=N2)cc1
inactive: S. cerevisiae deletion strains, locus YJR075W, strain HOC1, active compounds read low 1.01 | S. cerevisiae deletion strains, locus YKL009W, strain mrt4, active compounds read low 1.01 | S. cerevisiae deletion strains, locus YKL068W, active compounds read low 1.01 | S. cerevisiae deletion strains, locus YKL085W, strain MDH1 (second series), active compounds read low 0.999 | S. cerevisiae deletion strains, locus YKL085W, strain MDH1, active compounds read low 0.999 | S. cerevisiae deletion strains, locus YKL160W, strain elf1, active compounds read low 1.01 | S. cerevisiae deletion strains, locus YKL190W, strain CNB1, active compounds read low 0.998 | S. cerevisiae deletion strains, locus YKR001C, strain vps1, active compounds read low 1 | S. cerevisiae deletion strains, locus YKR026C, strain gcn3, active compounds read low 1.02 | S. cerevisiae deletion strains, locus YKR091W, strain srl3, active compounds read low 0.993 | S. cerevisiae deletion strains, locus YLL001W, strain dnm1, active compounds read low 0.99 | S. cerevisiae deletion strains, locus YLL026W, active compounds read low 1.01 | S. cerevisiae deletion strains, locus YLL041C, strain sdh2, active compounds read low 1.01 | S. cerevisiae deletion strains, locus YLR027C, strain aat2, active compounds read low 0.99 | S. cerevisiae deletion strains, locus YLR039C, strain RIC1, active compounds read low 1.02 | S. cerevisiae deletion strains, locus YLR058C, strain SHM2, active compounds read low 1.01 | S. cerevisiae deletion strains, locus YLR102C, strain apc9, active compounds read low 1 | S. cerevisiae deletion strains, locus YLR113W, strain HOG1, active compounds read low 1.08 | S. cerevisiae deletion strains, locus YLR221C, strain rsa3, active compounds read low 0.979 | S. cerevisiae deletion strains, locus YLR258W, strain gsy2, active compounds read low 1.02 | S. cerevisiae deletion strains, locus YLR262C, strain YPT6 (second series), active compounds read low 0.999 | S. cerevisiae deletion strains, locus YLR262C, strain YPT6, active compounds read low 0.992 | S. cerevisiae deletion strains, locus YLR268W, strain sec22, active compounds read low 0.993 | S. cerevisiae deletion strains, locus YLR320W, strain mms22, active compounds read low 0.988 | S. cerevisiae deletion strains, locus YLR330W, strain CHS5, active compounds read low 1.01 | S. cerevisiae deletion strains, locus YLR342W, strain FKS1 (second series), active compounds read low 1.02 | S. cerevisiae deletion strains, locus YLR342W, strain FKS1, active compounds read low 1.01 | S. cerevisiae deletion strains, locus YLR357W, strain rsc2, active compounds read low 1.03 | S. cerevisiae deletion strains, locus YLR370C, strain arc18, active compounds read low 0.999 | S. cerevisiae deletion strains, locus YLR371W, strain rom2, active compounds read low 1.01 | S. cerevisiae deletion strains, locus YLR384C, strain iki3, active compounds read low 1.01 | S. cerevisiae deletion strains, locus YLR418C, strain cdc73, active compounds read low 0.984 | S. cerevisiae deletion strains, locus YML016C, strain PPZ1, active compounds read low 1 | S. cerevisiae deletion strains, locus YML032C, strain rad52, active compounds read low 1.02 | S. cerevisiae deletion strains, locus YML120C, strain ndi1, active compounds read low 0.988 | S. cerevisiae deletion strains, locus YML124C, strain tub3, active compounds read low 1 | S. cerevisiae deletion strains, locus YMR058W, strain fet3, active compounds read low 1 | S. cerevisiae deletion strains, locus YMR078C, strain ctf18, active compounds read low 0.996 | S. cerevisiae deletion strains, locus YMR125W, strain sto1, active compounds read low 1.01 | S. cerevisiae deletion strains, locus YMR129W, active compounds read low 0.996 | S. cerevisiae deletion strains, locus YMR205C, strain PFK2, active compounds read low 1.02 | S. cerevisiae deletion strains, locus YMR223W, strain ubp8, active compounds read low 1.01 | S. cerevisiae deletion strains, locus YMR231W, strain pep5, active compounds read low 1 | S. cerevisiae deletion strains, locus YMR263W, strain SAP30, active compounds read low 1 | S. cerevisiae deletion strains, locus YMR307W, strain GAS1, active compounds read low 1.03 | S. cerevisiae deletion strains, locus YNL067W, strain RPL9B, active compounds read low 1 | S. cerevisiae deletion strains, locus YNL071W, strain lat1, active compounds read low 1.04 | S. cerevisiae deletion strains, locus YNL128W, strain TEP1, active compounds read low 1.01 | S. cerevisiae deletion strains, locus YNL153C, strain GIM3, active compounds read low 0.988 | S. cerevisiae deletion strains, locus YNL183C, strain NPR1, active compounds read low 0.983 | S. cerevisiae deletion strains, locus YNL209W, strain ssb2, active compounds read low 0.984 | S. cerevisiae deletion strains, locus YNL233W, strain BNI4, active compounds read low 1.01 | S. cerevisiae deletion strains, locus YNL248C, strain rpa49, active compounds read low 1 | S. cerevisiae deletion strains, locus YNL250W, strain rad50, active compounds read low 1.01 | S. cerevisiae deletion strains, locus YNL271C, strain bni1, active compounds read low 1.01 | S. cerevisiae deletion strains, locus YNL298W, strain CLA4, active compounds read low 1 | S. cerevisiae deletion strains, locus YNL307C, strain MCK1, active compounds read low 1.02 | S. cerevisiae deletion strains, locus YNL322C, strain KRE1 (second series), active compounds read low 0.979 | S. cerevisiae deletion strains, locus YNL322C, strain KRE1, active compounds read low 1 | S. cerevisiae deletion strains, locus YNR049C, strain mso1, active compounds read low 0.994 | S. cerevisiae deletion strains, locus YNR052C, strain pop2, active compounds read low 1.01 | S. cerevisiae deletion strains, locus YOL006C, strain TOP1, active compounds read low 1.02 | S. cerevisiae deletion strains, locus YOL012C, strain htz1 1.06 | S. cerevisiae deletion strains, locus YOL147C, strain pex11, active compounds read low 1 | S. cerevisiae deletion strains, locus YOR001W, strain rrp6, active compounds read low 0.961 | S. cerevisiae deletion strains, locus YOR061W, strain CKA2, active compounds read low 1 | S. cerevisiae deletion strains, locus YOR069W, strain VPS5, active compounds read low 0.995 | S. cerevisiae deletion strains, locus YOR070C, strain gyp1, active compounds read low 1.01 | S. cerevisiae deletion strains, locus YOR080W, strain dia2, active compounds read low 0.994 | S. cerevisiae deletion strains, locus YOR083W, strain WHI5, active compounds read low 0.995 | S. cerevisiae deletion strains, locus YOR106W, strain vam3, active compounds read low 1.02 | S. cerevisiae deletion strains, locus YOR136W, strain idh2, active compounds read low 0.997 | S. cerevisiae deletion strains, locus YOR144C, strain elg1, active compounds read low 1 | S. cerevisiae deletion strains, locus YOR184W, strain ser1, active compounds read low 1.02 | S. cerevisiae deletion strains, locus YOR231W, strain MKK1, active compounds read low 1.05 | S. cerevisiae deletion strains, locus YOR265W, strain rbl2, active compounds read low 1 | S. cerevisiae deletion strains, locus YOR270C, strain vph1, active compounds read low 1.02 | S. cerevisiae deletion strains, locus YOR290C, strain snf2, active compounds read low 1.01 | S. cerevisiae deletion strains, locus YOR316C, strain cot1, active compounds read low 1.01 | S. cerevisiae deletion strains, locus YPL051W, strain arl3, active compounds read low 1.01 | S. cerevisiae deletion strains, locus YPL055C, strain LGE1, active compounds read low 0.98 | S. cerevisiae deletion strains, locus YPL078C, strain atp4, active compounds read low 1.02 | S. cerevisiae deletion strains, locus YPL106C, strain sse1, active compounds read low 0.999 | S. cerevisiae deletion strains, locus YPL240C, strain hsp82, active compounds read low 1 | S. cerevisiae deletion strains, locus YPL241C, strain CIN2, active compounds read low 1.01 | S. cerevisiae deletion strains, locus YPL256C, strain CLN2, active compounds read low 1.04 | S. cerevisiae deletion strains, locus YPR119W, strain clb2, active compounds read low 1 | S. cerevisiae deletion strains, locus YPR141C, strain kar3, active compounds read low 0.999 | S. cerevisiae deletion strains, locus YPR163C, strain tif3, active compounds read low 1 | S. cerevisiae deletion strains, locus YPR167C, strain met16, active compounds read low 0.998 | S. cerevisiae deletion strains, strain wtn01, active compounds read low 0.997 | S. cerevisiae strains, strain wild type, active compounds read low 1
